Results filed as inconclusive are left out. The source made the active and inactive calls. Calls follow the shape of the dose curve; as a rule, active = well fitted inhibition curve with a large enough effect; inconclusive = small, poorly fitted or top-dose-only effect; inactive = flat fitted curve, though single readings scatter.
Columns and labels:
NIH3T3 [1] = test: Cytotoxic Profiling of Annotated Libraries Using Quantitative High-Throughput Screening (AID 1296008); details: Five cell lines viability, CellTiter-Glo ATP luminescence, 48-72 h; max response: active compounds read low
Summary of the method: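 Cells exposed to compounds for 48 or 72 hr at 37 degrees Celsius. Viability read as ATP-coupled luminescence with CellTiter-Glo after 10 min at room temperature.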

NIH3T3 [2] = test: qHTS assay to identify novel small-molecules to repurpose for Merkel cell carcinoma treatment (AID 1296009); details: MCC and control cell lines, CellTiter-Glo viability, 72 h; at 44.8 µM (top of the series) unless noted
Summary of the method: (§1)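 Cells were incubated with compound for 72 hr at 37 degree celsius before CellTiter-Glo addition. Luminescence was normalized with no-cell wells as full cytotoxicity and DMSO as baseline.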

HEK293T = test: as above; details: MCC and control cell lines, CellTiter-Glo viability, 72 h; at 44.8 µM (top of the series) unless noted
Summary of the method: as §1
Also: nearly all actives have a fitted effect of over 60% in size.

Row | Structure (SMILES) | outcome (NIH3T3 [1]) | outcome (NIH3T3 [2]) | outcome (HEK293T)
1 | Nc1nc2c(ncn2[C@@H]2O[C@H](CO)[C@@H](O)[C@H]2O)c(=O)[nH]1 | inactive | inactive | –
2 | CC(NC(=O)C(O)C(C)C)C(=O)NC1C(=O)N(C)CCc2ccccc21 (centres undefined) | inactive | inactive | inactive
3 | O=C(O)c1ccccc1NC(=O)N1CCC(c2ccccc2C(F)(F)F)CC1 | inactive | inactive | inactive
4 | C=CC(C)(O)C(O)CC1C(C)(O)C(O)C(O)C2C(C)(C)CCCC21C (centres undefined) | inactive | inactive | –
5 | COC(=O)CC(O)CC(O)/C=C/c1c(C)ccc2c1C(O)CC(C)C2 (centres undefined) | inactive | inactive | inactive
6 | CC1(C)CC[C@]2(C(=O)O)CC[C@]3(C)C(=CCC4[C@@]5(C)CC[C@H](O[C@@H]6O[C@H](CO)[C@@H](O)[C@H](O)[C@H]6O[C@@H]6O[C@H](CO)[C@@H](O)[C@H](O)[C@H]6O)[C@@](C)(CO)C5CC[C@]43C)[C@@H]2C1 (some centres undefined) | inactive | inactive [at 17.4 µM] | –
7 | COc1cc(O)c2c(c1)C1=C[C@H](O)[C@@H](O)C[C@]1(C)OC2=O | inactive | inactive | inactive
8 | CC(O)/C=C/C1(O)C(C)C(O[C@@H]2O[C@H](CO)[C@@H](O)[C@H](O)[C@H]2O)C(O)CC1(C)C (some centres undefined) | inactive | inactive [at 17.4 µM] | inactive [at 17.4 µM]
9 | OC[C@H]1O[C@@H](Oc2cc(O)c3c(c2)O[C@@H](c2ccc(O)cc2)[C@H](O)C3)[C@H](O)[C@@H](O)[C@@H]1O | inactive | inactive [at 17.4 µM] | –
10 | Cc1c2cc(c(C(=O)O)c1C)OC1OC(C(O)C(O)C1O)C(O)C(O)C1OC(O2)C(O)C(O)C1O (centres undefined) | inactive | inactive [at 17.4 µM] | –
11 | COc1ccc(CN2C(=O)C(=O)c3cc(S(=O)(=O)N4CCC[C@H]4COc4cccnc4)ccc32)cc1 | inactive | inactive | inactive
12 | CC(=O)N[C@@H](C(=O)O[C@H]1CCC(C)(C)[C@@H]2CCC3=C(COC3=O)[C@@]12C)C(C)C | inactive | inactive | –
13 | CC(C)C[C@H](CC(=O)NO)C(=O)N[C@H](C(=O)N[C@@H](C)C(=O)NCCN)C(C)(C)C | inactive | inactive [at 9.27 µM] | –
14 | CC1(C)CC[C@]2(C(=O)O[C@@H]3O[C@H](CO)[C@@H](O)[C@H](O)[C@H]3O)CC[C@]3(C)C(=CCC4[C@@]5(C)CC[C@H](O[C@@H]6O[C@H](C(=O)O)[C@@H](O)[C@H](O[C@@H]7O[C@H](CO)[C@H](O)[C@H](O)[C@H]7O)[C@H]6O)C(C)(C)C5CC[C@]43C)C2C1 (some centres undefined) | inactive | inactive [at 9.27 µM] | –
15 | C=C(C)C1CCC2(C(=O)O[C@@H]3O[C@H](CO[C@@H]4O[C@H](CO)[C@@H](O)[C@H](O)[C@H]4O)[C@@H](O)[C@H](O[C@@H]4O[C@@H](C)[C@H](O)[C@@H](O)[C@H]4O)[C@H]3O)CCC3(C(=O)O)C(CCC4C5(C)CCC(O)C(C)(C)C5CCC43C)C12 (some centres undefined) | inactive | inactive [at 9.27 µM] | inactive [at 9.27 µM]
16 | C=C1C(=O)O[C@H](CCC)[C@H]1C(=O)O | inactive | inactive | –
17 | c1cc(OCCCN2CCCCC2)ccc1CN1CCCCC1 | inactive | inactive | –
18 | COC1=CC(=O)CC(C)C12Oc1cc(OC)cc(O)c1C2=O (centres undefined) | inactive | inactive | –
19 | C[C@H](NC(c1cccc2[nH]c(=O)c(=O)[nH]c12)P(=O)(O)O)c1ccc(Br)cc1 (some centres undefined) | inactive | inactive | –
20 | CCOc1cc(CC(=O)NC(CC(C)C)c2ccccc2N2CCCCC2)ccc1C(=O)O (centres undefined) | inactive | inactive | –
21 | C[C@@H]1O[C@@H](O[C@H]2[C@H](OC(=O)[C@]34CCC(C)(C)C[C@H]3C3=CCC5[C@@]6(C)C[C@H](O)[C@H](O[C@@H]7O[C@H](CO)[C@@H](O)[C@H](O)[C@H]7O)[C@@](C)(CO)C6[C@H](O)C[C@@]5(C)[C@]3(C)C[C@H]4O)OC[C@H](O)[C@@H]2O)[C@H](O)[C@H](O)[C@H]1O[C@@H]1OC[C@@H](O)[C@H](O[C@H]2OC[C@](O)(CO)[C@H]2O)[C@H]1O (some centres undefined) | inactive | inactive [at 9.27 µM] | –
22 | CC(C)/C=C1\NC(=O)C(C(C)C)n2c1nc1c(c2=O)C=CC=CO1 (centres undefined) | inactive | inactive | –
23 | CC(C)c1ccc(CO)cc1O[C@@H]1O[C@H](CO)[C@@H](O)[C@H](O)[C@H]1O | inactive | inactive | inactive
